PubChem BioAssay (NCATS)
Values joined by “and” are separate entries in the source; they are usually repeats but may differ in a detail not shown here. Equal entries are not always repeated. Inconclusive results are not listed. Active and inactive are the calls of the source. Unless noted, calls follow the shape of the dose curve; as a rule, active = well fitted curve in the direction sought with a large enough effect; inconclusive = small, poorly fitted or top-dose-only effect, or another doubt; inactive = no such curve, though single readings can be large; an effect the other way counts as inactive or inconclusive.

Columns and labels:
[1] = target: Retinoic acid receptor RXR-alpha (Homo sapiens) (UniProt P19793); assay: qHTS assay for small molecule antagonists of retinoid X receptor alpha signaling (AID 588546; active = well fitted inhibition curve with a large enough effect in the signal ratio, with a control signal flat, not every such curve was filed as active; the % refers to the signal ratio;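 also: cells stimulated with 9-cis-retinoic acid as agonist; % is scaled to controls: 0 for no effect and ±100 for the full control effect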); details: HEK293T RXRa-UAS-bla, beta-lactamase ratio, antagonist mode
Chain of Retinoic acid receptor RXR-alpha (Homo sapiens) (P19793 whole entry, looked up): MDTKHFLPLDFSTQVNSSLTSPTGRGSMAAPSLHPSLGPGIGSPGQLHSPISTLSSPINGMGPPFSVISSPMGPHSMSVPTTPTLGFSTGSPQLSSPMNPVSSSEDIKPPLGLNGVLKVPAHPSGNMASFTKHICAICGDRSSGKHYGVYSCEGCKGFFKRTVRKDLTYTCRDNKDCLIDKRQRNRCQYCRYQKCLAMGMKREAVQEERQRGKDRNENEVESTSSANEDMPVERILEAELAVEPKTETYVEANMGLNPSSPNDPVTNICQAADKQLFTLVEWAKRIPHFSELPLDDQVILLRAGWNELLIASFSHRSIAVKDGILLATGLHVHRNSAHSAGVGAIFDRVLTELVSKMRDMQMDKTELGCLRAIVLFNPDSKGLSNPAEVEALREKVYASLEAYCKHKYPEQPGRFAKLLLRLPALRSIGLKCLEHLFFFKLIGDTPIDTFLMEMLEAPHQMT
Procedure, shortened: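 Beta-lactamase reporter inhibition, read as CCF4 fluorescence ratio (ex 405, em 460/530 nm) after 2 h at RT. HEK293T UAS-bla cells, 2500/well, were stimulated with 9-cis-RA at 500 or 100 nM final alongside test compound for 18 h at 37 C.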

[2] = target: Thyroid hormone receptor beta (Homo sapiens) (UniProt P10828); assay: qHTS assay for small molecule antagonists of thyroid hormone receptor beta signaling (AID 588547; active = well fitted inhibition curve with a large enough effect in the signal ratio, with a control signal flat, not every such curve was filed as active; the % refers to the signal ratio;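 also: cells stimulated with 0.4 nM T3 agonist during compound exposure; series mostly up to about 77 µM; % is scaled to controls: 0 for no effect and ±100 for the full control effect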); details: TR-UAS-bla HEK293, beta-lactamase ratio, antagonist mode, 18 h
Chain of Thyroid hormone receptor beta (Homo sapiens) (P10828 whole entry, looked up): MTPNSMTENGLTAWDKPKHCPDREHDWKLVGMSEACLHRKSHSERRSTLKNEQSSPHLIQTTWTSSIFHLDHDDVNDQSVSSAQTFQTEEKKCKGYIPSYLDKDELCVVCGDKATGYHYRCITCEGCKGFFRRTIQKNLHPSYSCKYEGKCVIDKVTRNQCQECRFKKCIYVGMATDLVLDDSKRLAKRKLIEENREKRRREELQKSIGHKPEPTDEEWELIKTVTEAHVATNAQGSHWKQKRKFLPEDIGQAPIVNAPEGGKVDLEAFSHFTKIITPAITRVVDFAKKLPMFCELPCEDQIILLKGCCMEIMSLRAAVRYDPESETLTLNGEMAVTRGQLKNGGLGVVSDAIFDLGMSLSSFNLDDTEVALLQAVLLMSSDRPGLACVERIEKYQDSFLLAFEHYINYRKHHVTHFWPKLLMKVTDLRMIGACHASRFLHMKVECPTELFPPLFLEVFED
Procedure, shortened: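 TR-UAS-bla GripTite HEK293 cells in 2% charcoal/dextran FBS medium; compounds 0.59 nM to 92 uM with T3 at 0.4nM final, 18 h at 37 C. Beta-lactamase read by CCF4 fluorescence (460/530 nm); Hill fits gave IC50 and efficacy.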

[3] = target: Voltage-gated inwardly rectifying potassium channel KCNH2 (Homo sapiens) (UniProt Q12809); assay: qHTS Assay for Small Molecule Inhibitors of the Human hERG Channel Activity (AID 588834);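 also: top concentration of the series differs between compounds; % is scaled to controls: 0 for no effect and ±100 for the full control effect; lower thallium flux fluorescence means stronger hERG block; nearly all actives have a fitted effect of over 50% in size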
Chain of Voltage-gated inwardly rectifying potassium channel KCNH2 (Homo sapiens) (Q12809 whole entry, looked up): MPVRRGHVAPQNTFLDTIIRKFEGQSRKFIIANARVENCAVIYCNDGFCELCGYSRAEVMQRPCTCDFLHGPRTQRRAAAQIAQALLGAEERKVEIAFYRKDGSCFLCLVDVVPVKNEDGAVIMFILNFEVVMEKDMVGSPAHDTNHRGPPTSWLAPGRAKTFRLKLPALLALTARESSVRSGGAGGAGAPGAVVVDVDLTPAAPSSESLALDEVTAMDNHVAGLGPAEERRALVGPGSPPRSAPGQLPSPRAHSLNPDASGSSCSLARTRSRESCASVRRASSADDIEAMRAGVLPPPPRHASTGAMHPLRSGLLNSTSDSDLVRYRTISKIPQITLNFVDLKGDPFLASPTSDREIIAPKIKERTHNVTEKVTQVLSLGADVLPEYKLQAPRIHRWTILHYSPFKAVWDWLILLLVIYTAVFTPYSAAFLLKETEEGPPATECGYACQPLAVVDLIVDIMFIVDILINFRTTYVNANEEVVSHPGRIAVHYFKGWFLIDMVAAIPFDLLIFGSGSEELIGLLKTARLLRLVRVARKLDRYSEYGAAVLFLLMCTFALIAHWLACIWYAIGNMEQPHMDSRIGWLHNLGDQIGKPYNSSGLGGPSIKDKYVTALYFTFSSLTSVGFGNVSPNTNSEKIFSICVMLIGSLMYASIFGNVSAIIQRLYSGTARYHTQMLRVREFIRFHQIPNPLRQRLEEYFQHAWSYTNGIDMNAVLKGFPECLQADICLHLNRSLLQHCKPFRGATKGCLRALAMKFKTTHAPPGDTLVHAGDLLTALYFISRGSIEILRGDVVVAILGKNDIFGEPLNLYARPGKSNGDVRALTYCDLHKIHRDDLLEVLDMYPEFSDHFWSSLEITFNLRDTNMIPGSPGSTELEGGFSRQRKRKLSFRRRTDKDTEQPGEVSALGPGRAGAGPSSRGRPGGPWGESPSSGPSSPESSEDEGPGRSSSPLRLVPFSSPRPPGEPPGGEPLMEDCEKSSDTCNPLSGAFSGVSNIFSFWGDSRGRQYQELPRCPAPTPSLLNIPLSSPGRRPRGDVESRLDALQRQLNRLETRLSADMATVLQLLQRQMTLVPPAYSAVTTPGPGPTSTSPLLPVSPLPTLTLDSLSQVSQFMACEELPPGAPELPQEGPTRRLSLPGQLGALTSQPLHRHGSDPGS
Procedure, shortened: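 In hERG-transduced U2OS cells, dye-loaded for 1 hr at room temperature in dark, test compounds incubated 10 min at 37 °C before thallium stimulation. AC50 values derived by Hill modelling of concentration-response.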

[4] = qHTS assay for small molecule agonists of the antioxidant response element (ARE) signaling pathway (AID 651741; active = well fitted activation curve with a large enough effect in the signal ratio; the % refers to the signal ratio; also: % of control where 0% means no effect)
Procedure, shortened: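 Stably integrated ARE-beta-lactamase reporter HepG2 cells; 16 h compound incubation, 37 C; LiveBLAzer FRET substrate 2 h at room temperature; fluorescence intensity.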

[5] = qHTS assay for small molecule activators of the p53 signaling pathway (AID 651743; active = well fitted activation curve with a large enough effect in the signal ratio, not every such curve was filed as active; the % refers to the signal ratio; also: series mostly up to about 92 µM; % of control where 0% means no effect); details: HCT-116 p53RE-bla, beta-lactamase FRET ratio, 16 h; activation: stronger effect = higher value
Procedure, shortened: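 Following 16 hours of compound exposure at 37 C, HCT-116 cells bearing the p53RE-bla reporter were loaded with LiveBLAzer B/G FRET substrate for 2 hours at room temperature and fluorescence intensity was recorded.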

[6] = qHTS assay for small molecule activators of the nuclear factor-kappa B (NF-kB) signaling pathway (AID 651749; active = well fitted activation curve with a large enough effect in the signal ratio; the % refers to the signal ratio; also: series mostly up to about 77 µM; % of control where 0% means no effect); details: NF-kB-bla ME-180 cells, beta-lactamase FRET ratio, 16 h; activation: stronger effect = higher value
Procedure, shortened: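 In this qHTS format, compounds acting as activators increase NF-kB-driven beta-lactamase in ME-180 cells, measured as disrupted FRET after 16 hr exposure at 37C and 5% CO2.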

[7] = qHTS assay for small molecule disruptors of the mitochondrial membrane potential - 5 hr assay (AID 651755; calls by dose curve; also: % is scaled to controls: 0 for no effect and ±100 for the full control effect; nearly all actives have a fitted effect of over 40% in size)
Procedure, shortened: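 Read-out: ratiometric Mito-MPS fluorescence, green monomer (ex 490/em 535) vs red mitochondrial aggregate (ex 540/em 590). HepG2 cells treated 5 hr at 37C before 30 min dye loading.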

[8] = target: Tumor necrosis factor (Homo sapiens) (UniProt P01375); assay: qHTS assay to identify small molecules that stimulate Tumor Necrosis Factor-alpha (TNF-alpha) secretion (AID 651757; active = well fitted curve in the direction sought with a large enough effect in the signal ratio; the % refers to the signal ratio; also: 0% is about no effect)
Procedure, shortened: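 Human monocytic THP-1 cells are plated, treated with compound and held at 37 C for 17 hrs. Labeled anti-TNF-alpha antibody mixture is then added; after 3 hr at room temperature, TR-FRET signal reports secreted TNF-alpha.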

[9] = qHTS assay to identify small molecules that stimulate interleukin-8 (IL-8) secretion (AID 651758; active = well fitted activation curve with a large enough effect in the signal ratio; the % refers to the signal ratio; also: 0% is about no effect)
Procedure, shortened: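 Compounds are added to THP-1 cells (2000 per well) and left 16 hrs at 37 C. A labeled anti-IL-8 antibody pair is then added, and IL-8 secretion is measured by time-resolved FRET after 1-3 hrs at room temperature.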

[10] = qHTS assay for environmental chemicals that activate the Aryl hydrocarbon Receptor (AhR) signaling pathway (AID 651777); details: 1A2-DRE human hepatoma cells, luciferase, 24 h; activation: stronger effect = higher value; also: % of control where 0% means no effect; nearly all actives have a fitted effect of over 15% in size
Procedure, shortened: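 Stable CYP1A2 promoter/DRE-luciferase human hepatoma line treated 24 hr; One-Glo luminescence, 30 min RT.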

[11] = target: Peroxisome proliferator-activated receptor alpha (Homo sapiens) (UniProt Q07869); assay: qHTS assay for small molecule agonists of the peroxisome proliferator-activated receptor alpha (PPARalpha) signaling pathway (AID 651778); details: PathHunter PPARalpha complementation, chemiluminescence, 6 h; stronger effect = higher value; also: % of control where 0% means no effect
Chain of Peroxisome proliferator-activated receptor alpha (Homo sapiens) (Q07869 whole entry, looked up, the tested form may be a part): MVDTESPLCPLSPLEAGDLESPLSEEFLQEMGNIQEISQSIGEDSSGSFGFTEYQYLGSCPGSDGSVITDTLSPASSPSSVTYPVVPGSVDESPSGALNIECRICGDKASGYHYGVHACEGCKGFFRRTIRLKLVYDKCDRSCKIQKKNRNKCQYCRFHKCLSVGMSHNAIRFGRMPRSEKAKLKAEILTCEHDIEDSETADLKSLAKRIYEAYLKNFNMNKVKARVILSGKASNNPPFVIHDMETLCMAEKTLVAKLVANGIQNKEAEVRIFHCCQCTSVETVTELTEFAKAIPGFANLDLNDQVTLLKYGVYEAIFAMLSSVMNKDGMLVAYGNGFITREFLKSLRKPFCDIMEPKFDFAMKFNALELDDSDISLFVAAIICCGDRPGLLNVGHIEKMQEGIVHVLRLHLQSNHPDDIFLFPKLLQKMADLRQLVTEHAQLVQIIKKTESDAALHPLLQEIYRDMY
Procedure, shortened: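 Enzyme-fragment complementation assay in which ligand-bound PPARalpha translocates and forms an active enzyme that generates chemiluminescence. Cells were plated overnight, exposed to compound for 6 hr at 37 C, and then given detection reagent for 60 min at room temperature.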

[12] = target: Nuclear receptor ROR-gamma (Homo sapiens) (UniProt P51449); assay: qHTS assay for small molecule antagonists of the retinoid-related orphan receptor gamma (ROR-gamma) signaling pathway (AID 651802);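 also: CHO cells with doxycycline-induced ROR-gamma expression; series mostly up to about 92 µM; % is scaled to controls: 0 for no effect and ±100 for the full control effect; nearly all actives have a fitted effect of over 60% in size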
Procedure, shortened: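 Steps: cells dispensed; compound or DMSO transferred by pin tool; doxycycline added to induce the ROR response element-driven luciferase; plates held 16hr at 37C; ONE-Glo added and luminescence measured.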

[13] = qHTS assay for small molecule agonists of the antioxidant response element (ARE) signaling pathway measured by Nrf2-dependant transcriptional activity (AID 720636; active = well fitted curve in the direction sought with a large enough effect in the repeat runs; an effect the other way counts as inactive or inconclusive;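 also: HepG2 cells with an ARE-driven luciferase reporter; % of control where 0% means no effect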)
Procedure, shortened: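 Reporter gene assay, HepG2 ARE-luc: 16 hr compound, 37 C, 5% CO2; read-out luciferase luminescence.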

[14] = qHTS assay for small molecule antagonists of the retinoid-related orphan receptor gamma (ROR-gamma) signaling pathway - cell viability counter screen (AID 720652; active = well fitted curve in the direction sought with a large enough effect in the repeat runs; an effect the other way counts as inactive or inconclusive;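 also: CHO reporter cells with doxycycline-induced ROR-gamma expression; series mostly up to about 92 µM; compound exposure lasted 16 hr before ATP read; % is scaled to controls: 0 for no effect and ±100 for the full control effect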)
Procedure, shortened: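 Steps: seed CHO cells bearing TET-inducible ROR and ROR response element-luciferase; rest 5 hr at 37 C; add compound, then doxycycline; incubate 16 hr; add CellTiter-Glo and read luminescence as ATP-based viability.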

[15] = qHTS assay for small molecule agonists of the antioxidant response element (ARE) signaling pathway measured by Nrf2-dependant transcriptional activity - cell viability counter screen (AID 720653; active = well fitted curve in the direction sought with a large enough effect in the repeat runs; an effect the other way counts as inactive or inconclusive; also: % is scaled to controls: 0 for no effect and ±100 for the full control effect); details: ARE-bla HepG2 viability, CellTiter-Glo ATP luminescence, 16 h; stronger effect = lower value
Procedure, shortened: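 ARE-bla HepG2 cells treated with compounds for 16 h at 37C; this counter screen measures viability as intracellular ATP by CellTiter-Glo luminescence after 30 min at room temperature.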

[16] = qHTS assay for cell viability of HEK293 cells (AID 743288); details: ATP luminescence (CellTiter-Glo), 18 h; max response: stronger effect = lower value; also: % is scaled to controls: 0 for no effect and ±100 for the full control effect; nearly all actives have a fitted effect of over 50% in size
Procedure, shortened: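 After 18 h compound exposure at 37 C, parental HEK293 cells (2,000/well) are lysed with CellTiter-Glo and luminescence is read following 30 min at room temperature.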

[17] = qHTS assay for cell viability of the p53RE-bla HCT-116 cell line (AID 743292); also: % is scaled to controls: 0 for no effect and ±100 for the full control effect; nearly all actives have a fitted effect of over 55% in size
Procedure, shortened: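 Readout: CellTiter-Glo luminescence after 30 min RT. Treatment: compounds in DMSO, 16 h, 37 C. Cells: CellSensor p53RE-bla HCT-116, 4,000/well, preincubated 5 h.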

[18] = target: Rap guanine nucleotide exchange factor 3 (Homo sapiens) (UniProt O95398); assay: Confirmatory qHTS for antagonist of cAMP-regulated guanine nucleotide exchange factor 3 (EPAC1) (AID 1645880);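 also: plate controls were DMSO only for no effect and full effect of the ATA control for full effect; nearly all actives have a fitted effect of over 55% in size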
Chain of Rap guanine nucleotide exchange factor 3 (Homo sapiens) (O95398 whole entry, looked up): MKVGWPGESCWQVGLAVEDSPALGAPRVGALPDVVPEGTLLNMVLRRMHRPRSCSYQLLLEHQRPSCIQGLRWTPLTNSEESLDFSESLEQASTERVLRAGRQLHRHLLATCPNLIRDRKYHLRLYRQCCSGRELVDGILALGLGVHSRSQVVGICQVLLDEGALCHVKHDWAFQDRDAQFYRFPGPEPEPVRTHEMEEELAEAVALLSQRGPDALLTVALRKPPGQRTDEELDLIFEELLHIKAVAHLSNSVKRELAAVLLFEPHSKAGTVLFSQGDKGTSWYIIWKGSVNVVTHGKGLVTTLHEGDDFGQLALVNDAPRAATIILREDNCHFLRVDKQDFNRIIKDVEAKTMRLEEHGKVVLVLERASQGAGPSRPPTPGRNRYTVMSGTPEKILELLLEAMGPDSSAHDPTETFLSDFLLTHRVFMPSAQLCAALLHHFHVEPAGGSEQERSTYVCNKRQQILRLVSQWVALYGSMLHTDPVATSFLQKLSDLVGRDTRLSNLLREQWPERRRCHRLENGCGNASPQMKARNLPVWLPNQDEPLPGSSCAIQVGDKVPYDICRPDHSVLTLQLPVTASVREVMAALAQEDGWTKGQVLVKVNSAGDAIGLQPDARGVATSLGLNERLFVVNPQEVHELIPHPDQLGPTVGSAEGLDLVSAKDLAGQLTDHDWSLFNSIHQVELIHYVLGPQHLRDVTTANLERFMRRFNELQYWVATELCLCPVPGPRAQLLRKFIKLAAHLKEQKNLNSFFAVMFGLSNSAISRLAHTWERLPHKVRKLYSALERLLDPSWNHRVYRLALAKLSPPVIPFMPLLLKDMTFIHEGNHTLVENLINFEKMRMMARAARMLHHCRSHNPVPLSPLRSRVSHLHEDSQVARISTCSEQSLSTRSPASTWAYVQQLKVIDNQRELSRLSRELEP
Procedure, shortened: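 Released BODIPY-GDP fluoresces less than Rap1-bound BODIPY-GDP; the signal is followed at 480/540 nm at 5-min intervals over 30 min, after 5 min at room temperature. Reactions contain 100 nM EPAC1, 250 nM RAP1B-BODIPY-GDP and 50 uM GDP; results are normalized to ATA and DMSO.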

[19] = target: Rap guanine nucleotide exchange factor 3 (Homo sapiens) (UniProt O95398); assay: Confirmatory qHTS for agonist of cAMP-regulated guanine nucleotide exchange factor 3 (EPAC1) (AID 1645881);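 also: EPAC1 catalysed release of BODIPY-GDP from Rap1B seen as fluorescence loss; 100% = effect of cAMP agonist control; nearly all actives have a fitted effect of over 75% in size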
[20] = target: Rap guanine nucleotide exchange factor 4 (Homo sapiens) (UniProt Q8WZA2); assay: Confirmatory qHTS for agonist of cAMP-regulated guanine nucleotide exchange factor 4 (EPAC2) (AID 1645884);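 also: nucleotide exchange releases bodipy-GDP from Rap1 and this lowers its fluorescence; % is scaled to controls: 0 for no effect and ±100 for the full control effect; nearly all actives have a fitted effect of over 65% in size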
Chain of Rap guanine nucleotide exchange factor 4 (Homo sapiens) (Q8WZA2 whole entry, looked up): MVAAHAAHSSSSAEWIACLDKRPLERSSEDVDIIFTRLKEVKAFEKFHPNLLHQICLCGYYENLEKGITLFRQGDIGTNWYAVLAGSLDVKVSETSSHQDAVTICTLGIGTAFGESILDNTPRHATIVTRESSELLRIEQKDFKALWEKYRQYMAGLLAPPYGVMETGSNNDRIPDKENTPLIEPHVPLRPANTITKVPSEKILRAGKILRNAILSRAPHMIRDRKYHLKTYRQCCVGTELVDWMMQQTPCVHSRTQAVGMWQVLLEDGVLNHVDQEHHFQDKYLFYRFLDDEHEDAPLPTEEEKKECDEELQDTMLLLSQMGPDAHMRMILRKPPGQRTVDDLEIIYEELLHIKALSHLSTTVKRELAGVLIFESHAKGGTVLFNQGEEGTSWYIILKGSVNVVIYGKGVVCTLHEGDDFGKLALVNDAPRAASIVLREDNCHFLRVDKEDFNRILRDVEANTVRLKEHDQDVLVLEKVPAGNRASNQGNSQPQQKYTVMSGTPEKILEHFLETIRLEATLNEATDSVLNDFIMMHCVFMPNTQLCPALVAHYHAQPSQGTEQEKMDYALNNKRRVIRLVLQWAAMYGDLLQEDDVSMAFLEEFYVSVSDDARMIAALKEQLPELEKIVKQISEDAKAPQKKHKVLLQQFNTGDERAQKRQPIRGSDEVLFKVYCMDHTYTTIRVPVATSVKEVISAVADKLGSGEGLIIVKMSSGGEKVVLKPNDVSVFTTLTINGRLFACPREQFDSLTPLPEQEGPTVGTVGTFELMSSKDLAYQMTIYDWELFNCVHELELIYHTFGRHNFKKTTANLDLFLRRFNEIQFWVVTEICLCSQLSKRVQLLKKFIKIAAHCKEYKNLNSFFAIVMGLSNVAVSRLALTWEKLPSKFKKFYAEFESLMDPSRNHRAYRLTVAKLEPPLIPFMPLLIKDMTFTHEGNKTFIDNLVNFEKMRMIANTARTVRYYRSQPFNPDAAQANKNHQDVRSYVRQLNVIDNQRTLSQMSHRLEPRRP

[21] = target: Rap guanine nucleotide exchange factor 4 (Homo sapiens) (UniProt Q8WZA2); assay: Confirmatory qHTS for antagonist of cAMP-regulated guanine nucleotide exchange factor 4 (EPAC2) (AID 1645885); also: % is scaled to controls: 0 for no effect and ±100 for the full control effect; nearly all actives have a fitted effect of over 25% in size
[22] = target: Rap guanine nucleotide exchange factor 3 (Homo sapiens) (UniProt O95398); assay: Counterscreen qHTS for antagonist of cAMP-regulated guanine nucleotide exchange factor 3 (EPAC1) (AID 1645888); also: % of control where 0% means no effect
Procedure, shortened: (§1)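 Rap1B–BODIPY-GDP (250 nM) with 50 uM GDP; compounds pin-transferred to 9.74 nM–152 uM final (activator) or from 7.32 nM upwards (inhibitor). Fluorescence Ex/Em 480/540 nm read at 5 and 30 min, then after adding cAMP or buffer, at room temperature.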

[23] = target: Rap guanine nucleotide exchange factor 3 (Homo sapiens) (UniProt O95398); assay: Counterscreen qHTS for agonist of cAMP-regulated guanine nucleotide exchange factor 3 (EPAC1) (AID 1645889); also: % of control where 0% means no effect; nearly all actives have a fitted effect of over 40% in size
Procedure, shortened: as §1

[24] = target: Nuclear receptor subfamily 1 group I member 2 (Rattus norvegicus) (UniProt Q9R1A7); assay: qHTS assay for small molecule activators of the rat pregnane X receptor (rPXR) signaling pathway (AID 651751; call rule not given here; also: 0% is about no effect); details: rPXR reporter cells, luciferase (One-Glo), 24 h
Chain of Nuclear receptor subfamily 1 group I member 2 (Rattus norvegicus) (Q9R1A7 whole entry, looked up): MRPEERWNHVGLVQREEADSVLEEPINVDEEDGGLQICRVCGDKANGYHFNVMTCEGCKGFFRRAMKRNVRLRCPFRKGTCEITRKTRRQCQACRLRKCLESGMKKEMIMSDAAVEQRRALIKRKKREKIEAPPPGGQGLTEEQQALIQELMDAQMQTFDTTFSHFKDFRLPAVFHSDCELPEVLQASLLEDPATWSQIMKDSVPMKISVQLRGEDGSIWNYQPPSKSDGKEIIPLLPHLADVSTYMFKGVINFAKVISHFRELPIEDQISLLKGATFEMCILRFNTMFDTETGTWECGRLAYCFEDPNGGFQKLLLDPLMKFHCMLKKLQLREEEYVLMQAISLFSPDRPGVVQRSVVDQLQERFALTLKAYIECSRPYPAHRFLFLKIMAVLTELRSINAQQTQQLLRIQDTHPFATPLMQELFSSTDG

[25] = qHTS assay for small molecule activators of the human pregnane X receptor (PXR) signaling pathway (AID 720659; call rule not given here; also: 0% is about no effect)

CCCOC(=O)c1ccccc1C(=O)OCCC
inactive: max response [1] -20.7% and -19.5% | activity change % (negative = inhibition) [2] 0.697% and -6.62% | Potency [3] | Potency [4] | activation [5] -4.2% and 2.37% | activation [6] -0.812% and -1.55% | Potency [7] | outcome [8] | Potency [9] | activation [10] -1.57% and -0.202% | max response [11] -3.23% and -0.333% | Potency [12] | outcome [13] | Potency [14] | max response [15] 2.53% and -0.566% | max response [16] -2.21% and -12.8% | Potency [17] | Potency [18] | Potency [19] | activation [20] -6.75% [at 17.1 µM, percent relative to cAMP agonist control] | activity change, negative = inhibition [21] -25.7% [at 12.7 µM] | activity change, negative = inhibition [22] -2.66% [at 30.8 µM] | activation [23] 23.9% [at 30.8 µM] | max response [24] 4.44% and -1.18% | outcome [25]
